High-throughput results deposited in PubChem BioAssay by several laboratories.
SARS 3CLpro inh: SARS-CoV 3CLpro protease inhibition; hit rate 0.14% among 290,000; inhibition, % at 6 µM; recombinant SARS-CoV 3CLpro, quenched FRET peptide cleavage; P0C6X7; in the data active = inhibition above about 12%
CCHF vOTU inh-1: CCHFV vOTU protease inhibition. Pep-AMC fluorescence. hit rate 0.55% among 370,000. inhibition, % at 11.5 µM; also: 0% = vehicle wells with enzyme and 100% = no enzyme wells
Vc quorum ag: inducers of Vibrio cholerae quorum light production without autoinducers | V. cholerae BH1578 lux reporter, luminescence, 6 h | activation, % at 18.7 µM | hit rate 0.16% among 350,000 | AID 588436; in the data active = activation mostly above about 9.7%, no sharp cut-off
TcdB GH inh: blocks C. difficile toxin B glycohydrolase activity | P18177 | TcdB glycohydrolase enzymatic assay, plate reader | inhibition, % at 9.99 µM | hit rate 0.24% among 350,000; in the data active = inhibition above about 10%
PriA SSB inh: K. pneumoniae PriA-SSBct interaction inhibition; AlphaScreen SSBct-PriA binding, biotinylated peptide; AID 1272365; inhibition, % at 33 µM; hit rate 0.6% among 430,000; in the data active = inhibition mostly above about 37%, no sharp cut-off; inactive = mostly below about 20%;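 also: plate controls were negative control peptide for no effect and reference peptide for full effect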
VHR inh abs: blocks human VHR1 dual specificity phosphatase; P51452; recombinant VHR phosphatase, pNPP absorbance; inhibition, % at 13.3 µM; hit rate 0.52% among 290,000; AID 1654; in the data active = inhibition above about 50%
CCHF vOTU inh-2: confirmation of CCHF virus vOTU protease inhibitors. shares compounds with CCHF vOTU inh-1. Recombinant CCHFV vOTU, Pep-AMC fluorescence. inhibition, % at 11.5 µM. hit rate 17% among 1,900
Numbers without * were called inactive; i = inactive; · = not tested or not shown. Shown are actives, neighbours in structure and some others; about 1.3% of the full set was active somewhere. Rule as the data show it, unless noted: active = inhibition above about 30%; inactive = the rest.

SMILES	SARS 3CLpro inh	CCHF vOTU inh-1	Vc quorum ag	TcdB GH inh	PriA SSB inh	VHR inh abs	CCHF vOTU inh-2
COC(=O)Cc1ccc(N(Cc2ccccc2F)S(=O)(=O)c2ccc(Cl)cc2)cc1	-4	32*	i	-7	-11	-14	2
Cc1cc2c(N)cccc2nn1	-5	111*	i	·	33	18	2
O=C(Nc1ccc(OC(F)(F)F)cc1)c1cc2n(n1)CCCO2	·	·	·	·	-17	·	·
CCCn1c(SCC(=O)Nc2ccc(Cl)cn2)nnc1C1CC1	2	34*	-2	0	-7	29	3
Cn1nc(-c2ccccn2)nc2c(=O)n(C)c(=O)nc1-2	16*	102*	i	-1	34	·	104*
COc1ccc(N2CCN(c3oc(-c4ccc(OC)c(OC)c4)nc3C#N)CC2)cc1	6	10	0	·	-7	16	·
COc1ccc(C(C)=O)c2c(O)cccc12	0	31*	i	·	4	0	-17
CSc1cccc2sc(N3CCNCC3)nc12	·	·	·	·	-11	·	·
Cc1ccc(CNC(=O)CSc2nc(=O)n3ccc(C)cc3n2)cc1	·	40*	0	0	·	·	5
COc1ccc(Cc2ccc(OC)c(N)c2)cc1N	1	4	i	2	16	23	·
O=C(CSc1nnnn1C1CC1)N1CCN(c2ccccc2F)CC1	·	33*	i	-6	-1	·	-2
CCOc1ccc(NC(=S)NCc2ccc3[nH]c(C)cc3c2)cc1	3	-4	0	1	4	-17	·
O=C(c1ccoc1)N1CCSC(c2ccccc2)CC1 (stereo unspecified)	·	·	·	·	9	·	·
CCOc1ccccc1NC(=O)NCC(c1ccsc1)N1CCCC1 (stereo unspecified)	·	·	·	·	9	·	·
CCCCN1C(=S)NC[C@@H]1c1ccccc1	4	33*	-1	0	-2	-4	4
CCCCNC(=S)NNC(=O)c1cc(-c2cccnc2)nc2ccccc12	-2	35*	i	0	5	45	-9
Cc1nnc(N/N=C/c2cc(C)n(-c3ccc(F)cc3)c2C)n1N	-5	99*	1	-1	·	4	-9
COc1ccc(C(C[N+](=O)[O-])c2c(C)[nH]n(-c3ccccc3)c2=O)cc1 (stereo unspecified)	-2	100*	i	-1	3	·	31*
COc1ccccc1/C=C1\SC(=S)N(CCC(=O)Nc2ccc(C(=O)O)c(O)c2)C1=O	3	35*	-2	1	19	27	16
O=C1C(SCCO)=C(SCCO)C(=O)c2ccccc21	·	114*	1	-5	101*	·	107*
Cn1ccnc1SCC1CCN(C(=O)c2ccsc2)CC1	·	·	·	·	-6	·	·
Cc1ccc2nc(-c3ccc(NC(=O)CC4CSc5nc(C)cc(=O)n54)cc3)sc2c1 (stereo unspecified)	·	·	·	·	-16	·	·
O=C(NCc1ccc(OC(F)(F)F)cc1)C1CC(c2c(Cl)cccc2Cl)=NO1 (stereo unspecified)	10	30*	i	-5	4	17	4
Cc1cccn2cc(-c3ccccc3NC(=O)CCn3cnc4ccccc4c3=O)nc12	·	·	·	·	-16	·	·
CC1=CC(=O)C(N=[N+]=[N-])=C(C)C1=NC(=O)c1ccc(C)cc1	·	·	·	·	14	·	·
SMILES	SARS 3CLpro inh	CCHF vOTU inh-1	Vc quorum ag	TcdB GH inh	PriA SSB inh	VHR inh abs	CCHF vOTU inh-2
CCCCCNC(=O)C(c1ccc(C(F)(F)F)cc1)n1c(=O)c(-c2ccco2)nc2ccccc21 (stereo unspecified)	·	31*	·	0	·	·	-20
O=c1nc2ccccn2c(=O)[nH]1	·	·	·	·	-4	·	·
COc1ccc2nc3c(nc2c1)CCCC3	3	-53	-10	1	-15	7	·
O=C(Nc1ccc([N+](=O)[O-])cc1)c1c[nH]c(=O)n(-c2ccc(F)cc2)c1=O	·	·	·	·	-6	·	·
CNc1nn(CC(=O)Nc2ccc(OC)c(OC)c2)c(N)c1-c1nc(-c2ccc(C)cc2)no1	·	·	·	·	21	·	·
CCCc1c(-c2cccc(F)c2)ncn1Cc1ccccc1OC	·	37*	·	-1	·	·	7
Oc1ccc(Cl)cc1CNc1cccc2cccnc12	3	102*	i	-5	18	-4	-4
CCC(=O)N(CCCN(C)C)c1nc(-c2cc(OC)ccc2OC)cs1	-5	6	0	·	-5	10	·
O=C(CCNC(=O)c1ccc([N+](=O)[O-])cc1)Nc1ccccc1N1CCCC1	-1	7	-2	-3	0	11	·
COc1ccc(C2CCCCN(C(=O)c3cccc(C(F)(F)F)c3)C2)cc1 (stereo unspecified)	·	·	·	·	-18	·	·
COc1ccc(OC)c(Nc2nc(NCc3ccccc3Cl)nc3c2cnn3-c2ccccc2)c1	·	·	·	·	-5	·	·
COC(=O)[C@]12C[C@H](CC(=O)NCC3CCCCC3)C(=O)N(CCc3ccc(OC)c(OC)c3)C1=C[C@H](C(C)(C)C)O[C@@H]2C	·	31*	·	2	·	·	19
C[n+]1cccc2c(Br)ccc([O-])c21	13*	103*	1	0	1	27	42*
CN(C)c1ccc(/C=N/N2C(=S)SC(C)(C)C2N(O)C(=O)Nc2ccc([N+](=O)[O-])cc2)cc1 (stereo unspecified)	-4	25	0	·	·	16	·
COc1ccc(OCc2cc(C(=O)N3CCCC(CO)C3)no2)c2ccccc12 (stereo unspecified)	0	1	i	3	15	13	·
CCN1CCN(c2oc(-c3ccccc3C)nc2S(=O)(=O)c2ccccc2)CC1	·	35*	-2	10*	39*	·	4
CCCCC[C@@H](C)N1C[C@H](COCc2ccccc2)Oc2cc(N3CC[C@@H](O)C3)ccc2S1(=O)=O	·	41*	·	1	·	·	6
COc1ccc(C(=O)NCc2nnc(SCc3cccc(C(F)(F)F)c3)n2-c2ccc(Cl)c(Cl)c2)c(OC)c1	·	·	·	·	-7	·	·
COC(=O)C(Cc1ccccc1)NC(=O)C(CC(C)C)NC(=O)OC(C)(C)C (stereo unspecified)	-5	1	0	·	-13	3	·
COC(=O)c1ccc(CNCC(=O)Nc2ccc(C(=O)OC)cc2)cc1	4	-18	0	2	-11	8	·
COc1ccc2oc(=O)c(C(=O)OCCN3CCN(S(=O)(=O)c4ccc(C)cc4)CC3)cc2c1	·	·	·	·	6	·	·
Cc1ccc(S(=O)c2ccc([N+](=O)[O-])c3nonc23)cc1 (stereo unspecified)	·	32*	i	-1	·	·	18
COc1cc(Nc2ccccc2Cl)c([N+](=O)[O-])nc1[N+](=O)[O-]	1	31*	-2	·	8	8	-7
